Experimental data reported in ChEMBL document CHEMBL3433997, “St. Jude Leishmania screening dataset” (2016).

Experiments:
Type in all cases: functional
[1] = molecular target: Solute carrier family 2, facilitated glucose transporter member 1 (Homo sapiens) (UniProt P11166); test: ST_JUDE_LEISH: Cytotoxicity at 2uM final concentration against transgenic Leishmania Mexicana promastigotes LmGLUT1 that are glucose transport deficient and complemented with the human glucose transporter GLUT1. Activity is measured by DNA content using SYBR green in vitro
Sequence of Solute carrier family 2, facilitated glucose transporter member 1 (Homo sapiens) (P11166 whole entry): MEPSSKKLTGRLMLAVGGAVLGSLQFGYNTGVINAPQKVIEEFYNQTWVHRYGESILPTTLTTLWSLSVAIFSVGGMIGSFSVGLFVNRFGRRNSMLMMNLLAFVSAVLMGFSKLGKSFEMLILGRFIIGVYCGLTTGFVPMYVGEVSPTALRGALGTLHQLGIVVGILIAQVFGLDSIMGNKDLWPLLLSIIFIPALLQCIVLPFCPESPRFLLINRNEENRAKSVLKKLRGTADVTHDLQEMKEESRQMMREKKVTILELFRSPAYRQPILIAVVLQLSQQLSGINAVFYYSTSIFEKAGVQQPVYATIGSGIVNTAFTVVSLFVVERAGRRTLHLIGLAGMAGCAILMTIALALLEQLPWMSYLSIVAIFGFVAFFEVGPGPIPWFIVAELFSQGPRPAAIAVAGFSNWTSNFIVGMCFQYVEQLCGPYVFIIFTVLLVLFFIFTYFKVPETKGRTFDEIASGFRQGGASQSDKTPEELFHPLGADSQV

[2] = molecular target: Hexose transporter 1 (Plasmodium falciparum) (UniProt O97467); test: ST_JUDE_LEISH: Cytotoxicity at 2uM final concentration against transgenic Leishmania Mexicana promastigotes LmPfHT that are glucose transport deficient and complemented with the Plasmodium falciparum hexose transporter. Activity is measured by DNA content using SYBR green in vitro
[3] = molecular target: Glucose transporter (Leishmania mexicana) (UniProt O61059); test: ST_JUDE_LEISH: Cytotoxicity at 2uM final concentration against transgenic Leishmania Mexicana promastigotes LmGT2 that are glucose transport deficient and complemented with the L. Mexicana glucose transporter 2. Activity is measured by DNA content using SYBR green in vitro

| Structure (SMILES) | inhibition [1] | inhibition [2] | inhibition [3] |
| --- | --- | --- | --- |
| O=C(Nc1ccc(Cn2nc(Cl)c(N3CCCNCC3)cc2=O)cc1)Nc1ccc(-c2ccccc2)cc1 | 19.7% | 15.5% | 16.6% |
| CN(CCC(O)c1ccc(Cl)c(Cl)c1)CC1CC1C(=O)c1ccccc1 (configuration not stated) | 4.57% | 4.62% | 5.49% |
| COc1ccc(NC(=O)Nc2nc(-c3ccc(Cl)c(C)c3)cs2)cc1N1CCN(C)CC1 | 0.68% | 3.54% | 2.63% |
| CCSc1nnc(C2CCCN(CC(=O)Nc3cc(C(F)(F)F)ccc3Cl)C2)n1CC (configuration not stated) | 8.8% | 8.79% | 8.67% |
| COc1ccc(NC(=O)[C@H](Cc2ccccc2)Nc2cc(C)nc(NCCc3cccnc3)n2)cc1 | -0.56% | 1.12% | 1.34% |
| CCCc1cc(Cc2cnc(N)nc2N)c2cccnc2c1OC | 6.44% | 4.01% | 4.33% |
| COCCN(CCOC)c1ncc(-c2ccsc2)c(-c2nc(C)c(C)s2)n1 | -1.28% | 0.1% | 1.83% |
| Cc1cccc(C)c1OC(=O)CSc1nnc(-c2ccccc2O)o1 | 1.32% | 2.43% | 1.28% |
| Cc1cc2c(NC(=O)NC3CCN(CCc4ccccc4Cl)CC3)cccc2cn1 | 2.51% | 1.74% | 1.68% |
| COc1ccc(-c2cc(-c3nc4cc(C(=O)N5CCOCC5)ccc4[nH]3)c(=O)n(C)c2)cc1OC | 2.76% | 0.74% | 0.91% |
| CO/C(=C/C=C/c1cc2cc(Cl)c(Cl)cc2[nH]1)C(=O)NC1CC(C)(C)N(C)C(C)(C)C1 | 2.45% | 0.74% | -0.41% |
| COc1ccc(N2CCN(CCCN3CCN(C(=O)c4ccc(/C=C/c5ccc(Cl)c(Cl)c5)cc4)CC3)CC2)c(OC)c1 | 6.35% | 6.21% | 5.56% |
| COc1ccc(Cl)cc1NC(=O)Nc1cc(C)nc2ccccc12 | 7.32% | 12.8% | 2.81% |
| COC(=O)c1cccc(CNCc2cccc(-c3ccc(-c4nc5ccccc5[nH]4)s3)c2)c1 | 0.25% | 2.5% | 1.96% |
| NC(=O)c1ccsc1NC(=O)CNC(c1ccc(F)cc1)c1cccs1 (configuration not stated) | 2.48% | 2.01% | 2.8% |
| CCCCCCNC(=O)C1Cc2c([nH]c3ccccc23)C2(CCN(CCc3ccccc3)CC2)N1 (configuration not stated) | 2.97% | 0.47% | 0.55% |
| Oc1cccc(Nc2ccnc3cc(-c4nccs4)ccc23)c1 | -0.6% | 12.9% | 16.1% |

| Structure (SMILES) | inhibition [1] | inhibition [2] | inhibition [3] |
| --- | --- | --- | --- |
| CN(C)CCNCc1ccc(-c2ccc3c(Nc4ccc(Oc5ccccc5)cc4)ccnc3c2)o1 | -1.6% | -1.01% | -0.02% |
| N=C(N)c1ccc2[nH]c(-c3cc4cc(C(=N)N)ccc4o3)cc2c1 | 2.26% | 2.36% | 1.58% |
| O=C(N[C@@H](Cc1ccccc1)[C@H](O)CNCCC(F)(F)F)c1cccc(OCC2CC2)c1 | -0.59% | -0.22% | 0.56% |
| COc1ccc(NC(=O)Nc2ccc(Nc3nc(C)cc(N(C)C)n3)cc2)cc1 | 2.57% | 3.61% | 4.41% |
| CC[C@H](N/C(=N\c1cccc(Cl)c1Cl)Nc1ccc(C#N)cc1O)c1ccccc1 | 7.88% | 9.4% | 6.46% |
| CC1(C)NC(N)=NC(=N)N1OCCc1ccc(N)cc1 | 5.6% | 6.43% | 5.49% |
| COc1ccc(NC(=O)Nc2cccc(-c3cccc(-c4nc5cccc(C)c5[nH]4)c3)c2)cc1 | -1.25% | -0.57% | -1.79% |
| O=C(/C=C/c1cccc(OC(F)(F)F)c1)NCCCCCN1CCC(c2c[nH]c3ccccc23)CC1 | 1.81% | 0.75% | -2.1% |
| Cc1cccc2nc(-c3ccc(-c4cccc(CN5CCCC5CN)c4)s3)[nH]c12 (configuration not stated) | 2.06% | -0.2% | -0.03% |
| CN(C)S(=O)(=O)n1ncc2c3c(N)nc(N)nc3ccc21 | 0.68% | 1.22% | 0.96% |
| COc1c(C2CCN(CCCCNC(=O)c3ccc(-c4ccc(Cl)cc4)cc3)CC2)ccc2c1C(C)(C)CCC2(C)C | -1.1% | -1.15% | -2.13% |
| CC(C)Cn1c(Sc2ccc(C#N)c([N+](=O)[O-])c2)nnc1-c1cccc(Cl)c1 | 12.7% | 12.4% | 9.62% |
| Cc1ccc2nc3c(cc(C(=O)NCCc4ccccc4)c(=N)n3CCCOC(C)C)c(=O)n2c1 | -0.01% | 0.31% | -1.76% |
| Cc1cccc2nc(-c3ccc(-c4cccc(NC(=O)CCc5c[nH]cn5)c4)s3)[nH]c12 | 3.85% | 2.05% | 1.67% |
| CCc1c(CCNCCCCCCNCCc2ccc([N+](=O)[O-])cc2)ccc(O)c1O | -1.33% | -0.9% | 0.31% |
| c1ccc(-n2cncn2)cc1 | 0.46% | 1.47% | 4.67% |
| Cc1ccc(C)c(Cn2ccc3nc(N)nc(N)c32)c1 | 2.05% | 1.94% | -0.67% |
